These results are taken from PubChem BioAssay (Tox21).

Values without a mark were called inactive. Records with an inconclusive call do not appear. Entries that show only a call come without a potency. Activity calls are given as the source filed them. Calls follow the shape of the full dose curve.

The nature of the first experiment: G protein-coupled receptor (GPCR) small molecule agonists, calcium flux assay: HEK293 wild type cell line counter screen (AID 1920065). The settings on record: HEK293 WT calcium flux, fluorescence, agonist mode; series mostly up to 57.6 µM. The essentials: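 Wild-type HEK293 cells plated 18 h, loaded with calcium dye 1 h at 37 C, then compounds added in agonist mode (ATP as positive control). Kinetic fluorescence Ex/Em 480/540 recorded 3 min at 1 sec intervals; 15 concentrations, triplicate.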
Background: A change in cytosolic calcium serves as a functional read-out for many receptors and channels.
As to `CC(C)OCC1CO1` (configuration not stated), the outcome was inactive.

Consider `CCCCCCC(CO)CCCC` (configuration not stated), for which the result was inactive.

As to `S=C(SSSSSSC(=S)N1CCCCC1)N1CCCCC1`, the activation was 0.115% [at 11.8 µM].

Take `NC(=O)C(=O)N/N=C/c1ccc([N+](=O)[O-])o1`: the result was inactive.

`O=C(CCCN1CCC(O)(c2ccc(Br)cc2)CC1)c1ccc(F)cc1`: the result was inactive.

Turning to `O=S(O)O`, the activation was -0.558% [at 11.8 µM].

For the compound `COc1cc(C(=O)NS(=O)(=O)c2ccccc2C)ccc1Cc1cn(C)c2ccc(NC(=O)OC3CCCC3)cc12`, the outcome was inactive.

With `O=C1O[C@@H]2[C@@H](O)[C@H](O)O[C@@H]2[C@H]1O`, the outcome was inactive.

Regarding `O=CCCc1ccccc1`, the outcome was inactive.

In the case of `Cc1oc(-c2ccccc2)nc1CCC(=O)c1ccc(CC2SC(=O)NC2=O)cc1` (configuration not stated), the outcome was inactive.

Turning to `CCCCNc1ccc(NCCCC)c2c1C(=O)c1ccccc1C2=O`, the activation is 0.174% [at 11.8 µM].

Regarding `O=C(O)c1ccncc1`, the result was inactive.

As to `CC(=O)N(CC(O)CN(C(C)=O)c1c(I)c(C(=O)NCC(O)CO)c(I)c(C(=O)NCC(O)CO)c1I)c1c(I)c(C(=O)NCC(O)CO)c(I)c(C(=O)NCC(O)CO)c1I` (configuration not stated), the outcome was inactive.

Regarding `CCNC(=O)N1CCN(CCCC(c2ccc(F)cc2)c2ccc(F)cc2)CC1`, the outcome was inactive.

With `CC/C=C\CCOC(=O)c1ccccc1`, the outcome was inactive.

On to `CCc1cc(Cc2cc(CC)cc(C(C)(C)C)c2O)c(O)c(C(C)(C)C)c1`, for which the result was inactive.

Consider `CCC1=C(C)CN(C(=O)NCCc2ccc(S(=O)(=O)NC(=O)NC3CCC(C)CC3)cc2)C1=O` (configuration not stated), for which the result was inactive.

For the compound `CCOC(=O)C1=C(C)NC(C)=C(C(=O)OC)C1c1cccc(Cl)c1Cl` (configuration not stated), the result was inactive.

For the compound `Clc1ccnc(Cl)n1`, the outcome was inactive.

As to `OCc1ccccn1`, the outcome was inactive.

For the compound `CCOC(=O)/C=C/C(=O)O`, the result was inactive.

Take `CCCCC`: the result was inactive.

For the compound `Cc1ccc2c(c1)c1c3n2CCNC3CCC1` (configuration not stated), the result was inactive.

With `CCOc1ccccc1N`, the outcome was inactive.

With `CC(C(=O)O)c1ccc(C(=O)c2ccccc2)s1` (configuration not stated), the outcome was inactive.

On to `CCCCCCC(=O)OCC`, for which the result was inactive.

On to `NS(=O)(=O)c1cc(C(=O)NN2C[C@H]3[C@H]4CCC(C4)[C@H]3C2)ccc1Cl`, for which the outcome was inactive.

`CC(CC(C#N)(c1ccccc1)C(C)C)N(C)C` (configuration not stated): the outcome was inactive.

As for `C=CCCCC`, the outcome was inactive.

As for `CCCCCCCC1CCCC1=O` (configuration not stated), the outcome was inactive.

A further experiment in a line: p53 small molecule agonists, cell-based qHTS assay with human liver microsomes (AID 1963577). The conditions noted are these: HCT-116 p53RE-bla with human liver microsomes, ratio, 16 h; series mostly up to 66 µM. In short, it runs like this: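 In this qHTS, p53 response-element beta-lactamase cells receive test compound together with a microsome/NADPH activating system (0.5 mg/mL final each) and are incubated 16 h at 37 C before LiveBLAzer fluorescence detection.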
(In general: Quantitative high-throughput screening tests each substance at several concentrations.)
In the case of `CC(C)OCC1CO1` (configuration not stated), the Potency entry was “inactive”.

For the compound `S=C(SSSSSSC(=S)N1CCCCC1)N1CCCCC1`, the activation was -17.2% [at 13.5 µM].

Turning to `CO[Si](CCCS)(OC)OC`, the Potency entry was “inactive”.

For `NC(=O)C(=O)N/N=C/c1ccc([N+](=O)[O-])o1`, the Potency entry is “inactive”.

For `CC(C)OC(=O)C(C(=O)OC(C)C)=C1SC=CS1`, the Potency entry was “inactive”.

With `COc1cc(C(=O)NS(=O)(=O)c2ccccc2C)ccc1Cc1cn(C)c2ccc(NC(=O)OC3CCCC3)cc12`, the Potency result was “inactive”.

On to `O=C1O[C@@H]2[C@@H](O)[C@H](O)O[C@@H]2[C@H]1O`, for which the Potency entry is “inactive”.

Turning to `CCc1ccc(CC)cc1`, the Potency entry is “inactive”.

`Cc1oc(-c2ccccc2)nc1CCC(=O)c1ccc(CC2SC(=O)NC2=O)cc1` (configuration not stated): the Potency entry was “inactive”.

Take `Clc1cc(Cl)c(-c2c(Cl)c(Cl)cc(Cl)c2Cl)cc1Cl`: the Potency entry was “inactive”.

For `CC(=O)N(CC(O)CN(C(C)=O)c1c(I)c(C(=O)NCC(O)CO)c(I)c(C(=O)NCC(O)CO)c1I)c1c(I)c(C(=O)NCC(O)CO)c(I)c(C(=O)NCC(O)CO)c1I` (configuration not stated), the Potency result was “inactive”.

Regarding `CCCCCCCCCCCCS(=O)(=O)Cl`, the activation was 0.955% [at 13.5 µM].

For the compound `CCNC(=O)N1CCN(CCCC(c2ccc(F)cc2)c2ccc(F)cc2)CC1`, the Potency result was “inactive”.

Regarding `CCc1cc(Cc2cc(CC)cc(C(C)(C)C)c2O)c(O)c(C(C)(C)C)c1`, the Potency result was “inactive”.

Take `CCC1=C(C)CN(C(=O)NCCc2ccc(S(=O)(=O)NC(=O)NC3CCC(C)CC3)cc2)C1=O` (configuration not stated): the Potency result was “inactive”.

In the case of `OCC(CO)(CO)COCC(CO)(CO)CO`, the Potency result is “inactive”.

Take `Cc1ccc2c(c1)c1c3n2CCNC3CCC1` (configuration not stated): the Potency result was “inactive”.

As to `CCCCCCC(=O)OCC`, the Potency entry was “inactive”.

For `NS(=O)(=O)c1cc(C(=O)NN2C[C@H]3[C@H]4CCC(C4)[C@H]3C2)ccc1Cl`, the Potency entry was “inactive”.

As to `CC1(C)S[C@@H]2[C@H](NC(=O)C(C(=O)O)c3ccccc3)C(=O)N2[C@H]1C(=O)O` (some centres not stated), the Potency entry was “inactive”.

With `CC(CC(C#N)(c1ccccc1)C(C)C)N(C)C` (configuration not stated), the Potency result was “inactive”.

For `O=P(O)(O)C(O)(Cc1cccnc1)P(=O)(O)O`, the Potency result was “inactive”.

For the compound `CCCCCCCC1CCCC1=O` (configuration not stated), the Potency result is “inactive”.

The nature of another experiment: p53 small molecule agonists, cell-based qHTS assay with rat liver microsomes (AID 1963578). The conditions noted are these: HCT-116 p53RE-bla, beta-lactamase ratio, 16 h; series mostly up to 66 µM. The essentials:
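Agonist mode in p53RE-bla reporter cells, with compounds co-incubated 16 h at 37 C alongside 0.5 mg/mL rat liver microsomes and 0.5 mg/mL NADPH (final), followed by a 2 h LiveBLAzer detection step.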
As for `CCCCCCC(CO)CCCC` (configuration not stated), the Potency entry is “inactive”.

On to `CO[Si](CCCS)(OC)OC`, for which the Potency result is “inactive”.

For `O=C(CCCN1CCC(O)(c2ccc(Br)cc2)CC1)c1ccc(F)cc1`, the Potency entry is “inactive”.

For `CC(C)OC(=O)C(C(=O)OC(C)C)=C1SC=CS1`, the Potency entry is “inactive”.

With `O=S(O)O`, the activation was -0.532% [at 13.6 µM].

Take `COc1cc(C(=O)NS(=O)(=O)c2ccccc2C)ccc1Cc1cn(C)c2ccc(NC(=O)OC3CCCC3)cc12`: the Potency entry is “inactive”.

Regarding `CC(C)(C)N(CCO)CCO`, the Potency result is “inactive”.

Turning to `Cc1oc(-c2ccccc2)nc1CCC(=O)c1ccc(CC2SC(=O)NC2=O)cc1` (configuration not stated), the Potency result was “inactive”.

In the case of `CCCCNc1ccc(NCCCC)c2c1C(=O)c1ccccc1C2=O`, the activation is 1.5% [at 13.6 µM].

As to `O=C(O)c1ccncc1`, the Potency result is “inactive”.

`Clc1cc(Cl)c(-c2c(Cl)c(Cl)cc(Cl)c2Cl)cc1Cl`: the Potency entry was “inactive”.

Turning to `CCCCCCCCCCCCS(=O)(=O)Cl`, the activation was -3.11% [at 13.6 µM].

As to `CC/C=C\CCOC(=O)c1ccccc1`, the Potency entry was “inactive”.

In the case of `CCC1=C(C)CN(C(=O)NCCc2ccc(S(=O)(=O)NC(=O)NC3CCC(C)CC3)cc2)C1=O` (configuration not stated), the Potency result was “inactive”.

With `CCOC(=O)C1=C(C)NC(C)=C(C(=O)OC)C1c1cccc(Cl)c1Cl` (configuration not stated), the Potency result is “inactive”.

In the case of `Clc1ccnc(Cl)n1`, the Potency result is “inactive”.

Turning to `OCC(CO)(CO)COCC(CO)(CO)CO`, the Potency result is “inactive”.

In the case of `OCc1ccccn1`, the Potency entry is “inactive”.

As to `CCOC(=O)/C=C/C(=O)O`, the Potency entry was “inactive”.

On to `CCCCC`, for which the Potency result was “inactive”.

`Cc1ccc2c(c1)c1c3n2CCNC3CCC1` (configuration not stated): the Potency result is “inactive”.

For the compound `CCOc1ccccc1N`, the Potency entry was “inactive”.

Consider `CCCCCCC(=O)OCC`, for which the Potency entry was “inactive”.

As to `NS(=O)(=O)c1cc(C(=O)NN2C[C@H]3[C@H]4CCC(C4)[C@H]3C2)ccc1Cl`, the Potency entry was “inactive”.

Take `CC1(C)S[C@@H]2[C@H](NC(=O)C(C(=O)O)c3ccccc3)C(=O)N2[C@H]1C(=O)O` (some centres not stated): the Potency result is “inactive”.

For `CC(CC(C#N)(c1ccccc1)C(C)C)N(C)C` (configuration not stated), the Potency entry was “inactive”.

In the case of `O=P(O)(O)C(O)(Cc1cccnc1)P(=O)(O)O`, the Potency result was “inactive”.

Take `C=CCCCC`: the Potency result is “inactive”.

As for `CCCCCCCC1CCCC1=O` (configuration not stated), the Potency entry was “inactive”.
